According to PubChem BioAssay (NCATS):
“And” between values parts separate entries of the source, which are not always exact repeats. Identical values can stand only once. Inconclusive results are not listed. A structure can be active in one record and inactive in another. A number with no mark means an inactive call. The source made the active and inactive calls. Unless noted, calls follow the shape of the dose curve; as a rule, active = well fitted curve in the direction sought with a large enough effect; inconclusive = small, poorly fitted or top-dose-only effect, or another doubt; inactive = no such curve, though single readings can be large; an effect the other way counts as inactive or inconclusive.

Key:
[1] = biological target: Cellular tumor antigen p53 (Homo sapiens) (UniProt P04637); test: Primary qHTS for small molecule compounds that upregulate eGFP-tagged delta133p53alpha (in N-terminal) cells. (AID 2060322); settings: NCI-H358 eGFP-delta133p53alpha fluorescence, 24 h; activation: stronger effect = higher value; also: nearly all actives have a fitted effect of over 75% in size; also: potency is read from the fitted curve at half-maximal effect;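 as to activation: cells pre-induced with doxycycline then dosed without doxycycline; series mostly up to about 56 µM; 0% = DMSO vehicle and 100% = reference activator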
Method in brief: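 NCI-H358 cells pre-induced 24 h with 10 ng/ml doxycycline for eGFP-delta133p53alpha, plated dox-free and exposed 24 h at 37C to titrated compounds. Fixed, Hoechst-stained; gated GFP peak intensity by laser scanning cytometry, normalized to DMSO (0%) and 57.5 uM 5-azacytidine (100%).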

[2] = biological target: Aldehyde dehydrogenase, mitochondrial (Homo sapiens) (UniProt P05091); test: qHTS for Inhibitors of the Aldehyde Dehydrogenase Family (ALDH2) Primary screen (AID 2061308);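 also: plate controls were vehicle for no effect and reference inhibitor for full effect; nearly all actives have a fitted effect of over 55% in size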
[3] = biological target: Retinaldehyde dehydrogenase 3 (Homo sapiens) (UniProt P47895); test: qHTS for Inhibitors of the Aldehyde Dehydrogenase Family (ALDH1A3) Primary screen (AID 2061315);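 also: plate controls were DMSO vehicle for no effect and reference inhibitor for full effect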
[4] = BET inhibitor-based combinations targeting novel dependencies in MECOM-rearranged (r) AML: MV-4-11 cell line (AID 2202233); also: nearly all actives have a fitted effect of over 45% in size; also: potency is read from the fitted curve at half-maximal effect
Method in brief: (§1)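 Cells were plated at 500 per well and exposed to each drug across an 11-point dose range for 48 hr at standard incubator conditions. Viability was read by CellTiter-Glo luminescence, and activity was expressed as AUC and per-cell-line Z-transformed AUC.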

[5] = BET inhibitor-based combinations targeting novel dependencies in MECOM-rearranged (r) AML: HNT-34 cell line (AID 2202234); also: nearly all actives have a fitted effect of over 35% in size; also: potency is read from the fitted curve at half-maximal effect
Method in brief: as §1

[6] = BET inhibitor-based combinations targeting novel dependencies in MECOM-rearranged (r) AML: UCSD-AML1 cell line (AID 2202235); also: nearly all actives have a fitted effect of over 40% in size; also: potency is read from the fitted curve at half-maximal effect
Method in brief: as §1

[7] = BET inhibitor-based combinations targeting novel dependencies in MECOM-rearranged (r) AML: AML-191 cell line (AID 2202236; also: nearly all actives have a fitted effect of over 35% in size; also: potency is read from the fitted curve at half-maximal effect)
Method in brief: (§2)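 500 cells/well; 11-pt dose curve; 48 h, standard incubator; CellTiter-Glo luminescence after 15 min RT; DMSO/empty-well normalization; AUC plus Z-AUC (mean-centered within each line).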

[8] = BET inhibitor-based combinations targeting novel dependencies in MECOM-rearranged (r) AML: AML-194 cell line (AID 2202237; also: nearly all actives have a fitted effect of over 40% in size; also: potency is read from the fitted curve at half-maximal effect)
Method in brief: as §2

[9] = biological target: Retinaldehyde dehydrogenase 3 (Homo sapiens) (UniProt P47895); test: qHTS for Inhibitors of the Aldehyde Dehydrogenase Family (ALDH1A3) Validation screen (AID 2061312); also: % is scaled to controls: 0 for no effect and ±100 for the full control effect; nearly all actives have a fitted effect of over 45% in size
[10] = BET inhibitor-based combinations targeting novel dependencies in MECOM-rearranged (r) AML: OCI-AML3 cell line (AID 2202232); settings: Potency: OCI-AML3 viability; also: nearly all actives have a fitted effect of over 35% in size; also: potency is read from the fitted curve at half-maximal effect
Method in brief: as §2

[11] = BET inhibitor-based combinations targeting novel dependencies in MECOM-rearranged (r) AML: SET-2 cell line (AID 2202231); settings: SET-2 AML cells viability, CellTiter-Glo luminescence, 48 h; viability: stronger effect = lower value, concentration not given here; also: nearly all actives have a fitted effect of over 35% in size; also: potency is read from the fitted curve at half-maximal effect;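 as to viability: plate controls were DMSO treated cells for no effect and wells without cells for full effect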
Method in brief: as §2

[12] = biological target: Aldehyde dehydrogenase, mitochondrial (Homo sapiens) (UniProt P05091); test: qHTS for Inhibitors of the Aldehyde Dehydrogenase Family (ALDH2) Validation screens (AID 2061302; active = well fitted inhibition curve with a large enough effect; title and protocol of this record describe different tests;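 also: plate controls were DMSO vehicle for no effect and maximal DPI positive control response for full effect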)

Chain of Cellular tumor antigen p53 (Homo sapiens) (P04637 whole entry, looked up): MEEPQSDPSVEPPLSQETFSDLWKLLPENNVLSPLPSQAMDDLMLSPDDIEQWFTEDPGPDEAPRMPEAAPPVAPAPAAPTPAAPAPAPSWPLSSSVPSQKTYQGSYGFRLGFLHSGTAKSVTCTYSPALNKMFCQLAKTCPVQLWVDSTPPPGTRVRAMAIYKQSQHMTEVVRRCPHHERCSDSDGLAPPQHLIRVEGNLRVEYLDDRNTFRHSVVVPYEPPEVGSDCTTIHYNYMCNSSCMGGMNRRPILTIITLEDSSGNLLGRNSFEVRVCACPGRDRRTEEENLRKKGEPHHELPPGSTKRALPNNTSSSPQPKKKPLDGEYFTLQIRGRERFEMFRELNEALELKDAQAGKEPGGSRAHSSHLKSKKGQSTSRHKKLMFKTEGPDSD

| SMILES | Potency [1] | activation [1] | Potency [2] | Potency [3] | Potency [4] | Potency [5] | Potency [6] | Potency [7] | Potency [8] | Potency [9] | Potency [10] | viability [11] [%] | Potency [11] | Potency [12] |
| --- | --- | --- | --- | --- | --- | --- | --- | --- | --- | --- | --- | --- | --- | --- |
| CCc1cccc(CC)c1NC(=O)N1Cc2[nH]nc(NC(=O)c3ccc(N4CCN(C)CC4)cc3)c2C1 | 12.2 µM (active) | 5.63% | inactive | inactive | 1.32 µM (active) | 0.742 µM (active) | 14.8 µM (active) | 5.25 µM (active) | 9.34 µM (active) | – | – | – | – | – |
| c1ccc2c(CCNc3ccc(Nc4ccncc4)cc3)c[nH]c2c1 | 30.6 µM (active) | -5.73% | inactive | inactive | 0.934 µM (active) | 2.95 µM (active) | 3.72 µM (active) | 10.5 µM (active) | 3.32 µM (active) | inactive | 1.32 µM (active) | – | – | – |
| COc1ccc(C2CC(c3ccccc3)=NN2c2ccc(S(N)(=O)=O)cc2)cc1 (stereo not drawn) | 21.7 µM (active) | -16.2% | inactive | inactive | – | – | inactive | inactive | – | inactive | – | – | – | – |
| NS(=O)(=O)NCCNc1nonc1C(=Nc1ccc(F)c(Br)c1)NO | 2.16 µM (active) | -6.33% and -3% | inactive | inactive | inactive | inactive | inactive | inactive | inactive | – | inactive | 106 | – | – |
| CN(C[C@@H]1COCCO1)S(=O)(=O)Nc1ccc2ccc3ncc(-c4cnn(C)c4)cc3c(=O)c2c1 | 8.63 µM (active) | -1.43% | inactive | inactive | 0.417 µM (active) | 3.32 µM (active) | 5.9 µM (active) | 6.61 µM (active) | – | inactive | – | – | – | – |
| Cc1cn(-c2cc(NC(=O)c3ccc(C)c(Nc4nccc(-c5cccnc5)n4)c3)cc(C(F)(F)F)c2)cn1 | 30.1 µM (active) | 12.7% | inactive | inactive | 1.86 µM (active) | 0.0295 µM (active) | – | – | – | – | 1.18 µM (active) | – | – | – |
| Fc1cc(-c2cccc3ncc(-c4cnn(C5CCNCC5)c4)nc23)cc(F)c1CN1CCOCC1 | 27.3 µM (active) | -17.4% | inactive | inactive | 0.934 µM (active) | 2.35 µM (active) | 3.32 µM (active) | 10.5 µM (active) | 6.61 µM (active) | – | 11.8 µM (active) | – | 4.68 µM (active) | – |
| O=C(Nc1ccc([N+](=O)[O-])cc1Cl)c1cc(Cl)ccc1O | 4.26 µM (active) | 122% and -83.1% | – | – | 4.17 µM (active) | 1.05 µM (active) | 1.32 µM (active) | – | 1.48 µM (active) | – | – | – | – | inactive |
| Cc1cc(Nc2nc(N[C@@H](C)c3ncc(F)cn3)ncc2Cl)n[nH]1 | 21.7 µM (active) | -0.181% and 24.8% | inactive | inactive | – | 2.63 µM (active) | – | 0.132 µM (active) | – | inactive | 1.32 µM (active) | – | 1.48 µM (active) | – |
| O=C(Nc1cc(C(F)(F)F)cc(C(F)(F)F)c1)c1cc(Cl)ccc1O | 3.01 µM (active) | 2.31% | inactive | inactive | 1.86 µM (active) | 2.35 µM (active) | 1.66 µM (active) | 1.18 µM (active) | 2.63 µM (active) | – | 2.09 µM (active) | – | 2.35 µM (active) | – |
| Cc1nc2c(-c3cnc(N)nc3)nc(N3CCOCC3)nc2n1C(C)C | 9.66 µM (active) | 14.3% | inactive | inactive | 0.296 µM (active) | 0.525 µM (active) | – | – | – | – | – | – | – | – |
| COc1cc2c(Nc3ccc(Br)cc3F)ncnc2cc1OCC1CCN(C)CC1 | 21.3 µM (active) | 0.071% and -8.47% | inactive | inactive | 3.32 µM (active) | 2.63 µM (active) | 14.8 µM (active) | 20.9 µM (active) | 23.5 µM (active) | – | 23.5 µM (active) | – | – | – |
| CNC(=O)CN1CCC(Oc2cc3c(Nc4cccc(Cl)c4F)ncnc3cc2OC)CC1 | 13.7 µM (active) | 14.3% | inactive | inactive | – | 16.6 µM (active) | 20.9 µM (active) | inactive | inactive | – | – | – | – | – |
| CCCNC(=O)Nc1ccc(Oc2ncnc3cc(OC)c(OC)cc23)cc1Cl | 26.9 µM (active) | 17.1% | inactive | inactive | – | inactive | – | inactive | – | – | – | 92.8 | – | – |
| Cc1cc(C)c(CNC(=O)c2cc(-c3ccc(CN4CCOCC4)cc3)cc3c2cnn3C2CCCC2)c(=O)[nH]1 | 4.31 µM (active) | 7.64% | inactive | inactive | 29.5 µM (active) | – | – | – | – | – | – | – | – | – |
